Source: the supplement of paper PMC11732987, “Enantioselective OTUD7B fragment discovery through chemoproteomics screening and high-throughput optimisation” (Communications Chemistry, 2025)

Legend:
Experiment in all cases: log2 ratio of Biotin-Ahx-Ub-VS probe labelling (fragment/DMSO); higher = less target engagement (more negative = stronger competition), active = hit call of the paper (q ≤ 0.05, log2 ratio ≤ -1)
Conditions in all cases: compound concentration: 200 uM; treatment time: 3 h
ALG13 = target: T1, ALG13 (UniProt Q9NP73)
T1 sequence (whole entry): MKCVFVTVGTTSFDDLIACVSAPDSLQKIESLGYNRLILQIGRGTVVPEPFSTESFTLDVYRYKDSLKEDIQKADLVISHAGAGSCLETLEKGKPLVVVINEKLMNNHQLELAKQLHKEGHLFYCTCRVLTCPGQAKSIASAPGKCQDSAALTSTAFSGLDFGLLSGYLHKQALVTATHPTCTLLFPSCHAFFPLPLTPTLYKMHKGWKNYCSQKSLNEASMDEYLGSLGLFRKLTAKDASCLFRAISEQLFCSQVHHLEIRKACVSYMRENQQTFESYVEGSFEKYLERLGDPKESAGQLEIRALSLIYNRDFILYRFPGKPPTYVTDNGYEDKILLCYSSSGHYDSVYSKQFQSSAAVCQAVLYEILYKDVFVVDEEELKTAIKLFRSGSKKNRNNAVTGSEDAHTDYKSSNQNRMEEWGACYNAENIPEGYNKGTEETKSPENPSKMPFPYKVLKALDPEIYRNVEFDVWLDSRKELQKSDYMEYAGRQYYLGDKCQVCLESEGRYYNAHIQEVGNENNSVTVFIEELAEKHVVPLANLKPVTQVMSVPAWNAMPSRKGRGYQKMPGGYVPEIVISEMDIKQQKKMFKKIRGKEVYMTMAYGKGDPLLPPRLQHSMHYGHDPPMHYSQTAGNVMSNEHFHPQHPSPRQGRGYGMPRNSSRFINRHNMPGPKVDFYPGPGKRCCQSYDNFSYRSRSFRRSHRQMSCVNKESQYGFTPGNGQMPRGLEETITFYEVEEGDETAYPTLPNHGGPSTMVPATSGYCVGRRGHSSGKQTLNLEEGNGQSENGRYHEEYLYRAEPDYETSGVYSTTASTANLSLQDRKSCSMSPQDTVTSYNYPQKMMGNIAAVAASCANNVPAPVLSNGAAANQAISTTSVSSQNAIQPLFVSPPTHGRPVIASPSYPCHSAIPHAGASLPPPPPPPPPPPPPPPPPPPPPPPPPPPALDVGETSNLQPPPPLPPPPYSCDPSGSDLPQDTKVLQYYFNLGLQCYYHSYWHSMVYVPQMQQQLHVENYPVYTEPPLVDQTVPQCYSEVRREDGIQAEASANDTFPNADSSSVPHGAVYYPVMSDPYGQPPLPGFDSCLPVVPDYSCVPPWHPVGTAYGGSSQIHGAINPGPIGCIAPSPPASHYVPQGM
Outline: (§1)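 HEK293T lysate in Tris/CHAPS/IGEPAL buffer with protease inhibitors (495 µg per sample) was given fragment at 200 µM or vehicle for 3 h, in triplicate. It then received Biotin-Ahx-Ub-VS at 0.5 µM final for 1 h. Labelled DUBs were NeutrAvidin-enriched, digested with LysC and trypsin, and run by diaPASEF LC-MS/MS. Values are average log2 fragment/vehicle ratios by unpaired t-test on global-median-normalised Spectronaut quantities of proteins with ≥2 unique peptides.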

ATXN3 = ATXN3 (UniProt P54252)
Sequence of ATXN3 (P54252 whole entry): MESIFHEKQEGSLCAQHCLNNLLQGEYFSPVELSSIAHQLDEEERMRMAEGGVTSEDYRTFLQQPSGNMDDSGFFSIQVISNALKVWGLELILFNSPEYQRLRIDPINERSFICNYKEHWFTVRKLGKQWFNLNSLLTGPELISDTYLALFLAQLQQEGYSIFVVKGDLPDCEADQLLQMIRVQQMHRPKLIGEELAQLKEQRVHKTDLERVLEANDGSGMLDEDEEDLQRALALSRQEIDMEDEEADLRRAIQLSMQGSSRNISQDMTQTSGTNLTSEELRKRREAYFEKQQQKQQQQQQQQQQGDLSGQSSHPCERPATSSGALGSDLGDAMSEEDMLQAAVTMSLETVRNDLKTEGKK
Outline: as §1

BAP1 = target: T2, BAP1 (UniProt Q92560)
T2 sequence (whole entry): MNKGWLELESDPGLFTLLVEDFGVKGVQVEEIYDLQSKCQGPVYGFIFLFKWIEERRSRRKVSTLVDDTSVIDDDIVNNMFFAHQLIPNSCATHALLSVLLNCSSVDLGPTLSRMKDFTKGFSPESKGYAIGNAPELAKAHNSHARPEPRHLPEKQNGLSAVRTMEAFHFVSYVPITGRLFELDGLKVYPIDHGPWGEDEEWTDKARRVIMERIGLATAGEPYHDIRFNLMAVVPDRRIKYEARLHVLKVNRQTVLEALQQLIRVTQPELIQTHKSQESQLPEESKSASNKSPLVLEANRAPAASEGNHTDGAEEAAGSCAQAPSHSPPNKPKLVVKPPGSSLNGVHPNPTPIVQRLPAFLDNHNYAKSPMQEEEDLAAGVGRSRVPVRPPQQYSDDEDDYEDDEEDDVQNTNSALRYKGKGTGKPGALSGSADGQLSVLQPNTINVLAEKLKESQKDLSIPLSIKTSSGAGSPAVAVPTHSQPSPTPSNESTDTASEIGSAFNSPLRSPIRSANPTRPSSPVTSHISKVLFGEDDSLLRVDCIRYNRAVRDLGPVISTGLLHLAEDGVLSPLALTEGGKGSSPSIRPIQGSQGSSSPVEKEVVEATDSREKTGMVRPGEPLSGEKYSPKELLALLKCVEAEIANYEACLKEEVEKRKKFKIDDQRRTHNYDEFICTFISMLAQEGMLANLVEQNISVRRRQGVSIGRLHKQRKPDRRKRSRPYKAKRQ
Outline: as §1

EIF3F = EIF3F (UniProt O00303)
Sequence of EIF3F (O00303 whole entry): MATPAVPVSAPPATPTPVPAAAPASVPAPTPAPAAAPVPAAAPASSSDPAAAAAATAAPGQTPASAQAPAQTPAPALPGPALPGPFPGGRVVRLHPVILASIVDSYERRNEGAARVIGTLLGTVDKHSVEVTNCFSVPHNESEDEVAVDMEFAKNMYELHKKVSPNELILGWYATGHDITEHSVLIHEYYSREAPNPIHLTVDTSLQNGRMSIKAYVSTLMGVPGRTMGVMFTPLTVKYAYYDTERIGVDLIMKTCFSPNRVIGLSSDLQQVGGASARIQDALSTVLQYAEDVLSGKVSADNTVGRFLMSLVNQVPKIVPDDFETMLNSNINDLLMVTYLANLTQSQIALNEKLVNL
Outline: as §1

EIF3H = EIF3H (UniProt O15372)
Sequence of EIF3H (O15372 whole entry): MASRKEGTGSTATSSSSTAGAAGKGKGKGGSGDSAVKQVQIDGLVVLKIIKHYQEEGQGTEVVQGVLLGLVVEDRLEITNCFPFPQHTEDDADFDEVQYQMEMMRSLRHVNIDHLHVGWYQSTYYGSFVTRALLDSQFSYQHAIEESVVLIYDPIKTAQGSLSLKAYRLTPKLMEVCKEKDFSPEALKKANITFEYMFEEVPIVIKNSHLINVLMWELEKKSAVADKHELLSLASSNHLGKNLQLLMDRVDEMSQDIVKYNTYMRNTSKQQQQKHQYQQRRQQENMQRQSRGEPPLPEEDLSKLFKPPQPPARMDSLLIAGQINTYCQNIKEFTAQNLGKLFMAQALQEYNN
Outline: as §1

FAM105A = target: T3, FAM105A (UniProt Q9NUU6)
T3 sequence (whole entry): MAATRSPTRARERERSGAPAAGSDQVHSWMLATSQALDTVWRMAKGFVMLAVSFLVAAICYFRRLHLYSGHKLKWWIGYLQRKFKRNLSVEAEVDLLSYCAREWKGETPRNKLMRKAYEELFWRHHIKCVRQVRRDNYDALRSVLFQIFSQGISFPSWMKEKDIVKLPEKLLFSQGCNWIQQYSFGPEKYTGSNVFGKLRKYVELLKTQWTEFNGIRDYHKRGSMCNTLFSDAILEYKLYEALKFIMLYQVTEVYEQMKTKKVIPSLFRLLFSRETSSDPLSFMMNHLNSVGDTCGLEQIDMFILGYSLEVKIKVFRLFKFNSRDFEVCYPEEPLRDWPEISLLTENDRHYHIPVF
Outline: as §1

OTUB1 = OTUB1 (UniProt Q96FW1)
Sequence of OTUB1 (Q96FW1 whole entry): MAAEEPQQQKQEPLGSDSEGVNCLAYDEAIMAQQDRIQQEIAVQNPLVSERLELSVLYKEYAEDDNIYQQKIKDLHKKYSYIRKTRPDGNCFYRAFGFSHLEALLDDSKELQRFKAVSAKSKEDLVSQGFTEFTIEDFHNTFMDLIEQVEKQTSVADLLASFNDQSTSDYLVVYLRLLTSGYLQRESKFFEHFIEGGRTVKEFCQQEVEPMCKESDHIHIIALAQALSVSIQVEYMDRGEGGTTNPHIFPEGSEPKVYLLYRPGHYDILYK
Outline: as §1

OTUD4 = target: T4, OTUD4 (UniProt Q01804)
T4 sequence (whole entry): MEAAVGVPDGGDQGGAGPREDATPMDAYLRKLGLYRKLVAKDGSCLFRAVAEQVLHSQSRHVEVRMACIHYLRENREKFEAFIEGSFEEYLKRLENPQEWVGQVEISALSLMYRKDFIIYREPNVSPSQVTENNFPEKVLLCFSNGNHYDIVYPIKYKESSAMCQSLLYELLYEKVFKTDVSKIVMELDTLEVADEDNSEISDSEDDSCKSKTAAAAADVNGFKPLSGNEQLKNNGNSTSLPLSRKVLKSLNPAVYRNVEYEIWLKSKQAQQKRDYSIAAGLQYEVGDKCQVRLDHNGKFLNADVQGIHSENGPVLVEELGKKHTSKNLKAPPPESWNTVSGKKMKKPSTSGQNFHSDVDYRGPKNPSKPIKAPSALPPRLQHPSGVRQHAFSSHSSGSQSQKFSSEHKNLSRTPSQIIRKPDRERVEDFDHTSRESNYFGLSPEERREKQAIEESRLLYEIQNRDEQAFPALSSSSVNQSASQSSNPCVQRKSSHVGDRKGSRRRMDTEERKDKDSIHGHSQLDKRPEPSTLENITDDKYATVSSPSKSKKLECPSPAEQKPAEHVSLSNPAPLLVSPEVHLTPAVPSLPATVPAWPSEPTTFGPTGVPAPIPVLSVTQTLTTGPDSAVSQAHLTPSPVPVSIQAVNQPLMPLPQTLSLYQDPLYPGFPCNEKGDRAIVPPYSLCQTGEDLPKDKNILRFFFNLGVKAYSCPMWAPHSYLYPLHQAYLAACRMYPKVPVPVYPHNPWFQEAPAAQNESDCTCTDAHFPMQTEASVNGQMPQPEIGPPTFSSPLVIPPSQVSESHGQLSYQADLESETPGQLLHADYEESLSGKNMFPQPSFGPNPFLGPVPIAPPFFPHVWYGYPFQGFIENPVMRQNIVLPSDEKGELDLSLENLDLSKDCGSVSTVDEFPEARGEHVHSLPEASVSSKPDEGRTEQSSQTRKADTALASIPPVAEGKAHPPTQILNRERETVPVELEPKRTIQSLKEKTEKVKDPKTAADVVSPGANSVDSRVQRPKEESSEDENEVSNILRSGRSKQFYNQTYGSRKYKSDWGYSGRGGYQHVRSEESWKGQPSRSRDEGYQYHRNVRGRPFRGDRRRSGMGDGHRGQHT
Outline: as §1

OTUD5 = target: T5, OTUD5 (UniProt Q96G74)
T5 sequence (whole entry): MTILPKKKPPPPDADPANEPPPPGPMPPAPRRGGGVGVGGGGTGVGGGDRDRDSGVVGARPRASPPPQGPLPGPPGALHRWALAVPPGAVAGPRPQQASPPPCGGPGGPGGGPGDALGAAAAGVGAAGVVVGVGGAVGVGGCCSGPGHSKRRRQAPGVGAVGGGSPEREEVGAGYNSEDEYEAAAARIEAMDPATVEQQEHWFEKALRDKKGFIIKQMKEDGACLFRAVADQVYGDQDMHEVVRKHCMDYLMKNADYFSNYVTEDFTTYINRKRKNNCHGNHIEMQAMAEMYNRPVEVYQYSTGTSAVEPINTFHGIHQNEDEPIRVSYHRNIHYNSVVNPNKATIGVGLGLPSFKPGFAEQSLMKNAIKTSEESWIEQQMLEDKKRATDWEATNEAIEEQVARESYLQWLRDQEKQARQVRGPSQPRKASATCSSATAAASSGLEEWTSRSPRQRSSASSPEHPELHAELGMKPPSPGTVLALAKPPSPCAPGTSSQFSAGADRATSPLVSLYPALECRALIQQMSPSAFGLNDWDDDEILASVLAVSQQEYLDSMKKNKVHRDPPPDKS
Outline: as §1

Measured: log2 ratio of Biotin-Ahx-Ub-VS probe labelling

O=C(CCl)N1CCC(OCc2ccccc2F)CC1
inactive: ALG13 -0.0579 | ATXN3 -0.708 | BAP1 -0.64 | EIF3F -0.319 | EIF3H -0.284 | FAM105A -0.178 | OTUB1 -0.00851 | OTUD4 -0.169 | OTUD5 -0.0801
